# Source: PubChem BioAssay
# In the library only some 5.3% were active in any assay of this set; here they are far more common.
# FBPA coupling cs – counter-screen for Giardia aldolase inhibitors: coupling enzyme system; coupling enzyme system counterscreen, AmpLite Red fluorescence; activity change, negative = inhibition, % at 58.2 µM, hits read low; actives 0.67% (n = 290,000); in the data active means activity change below about -30%
#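 Final compound at 57.5 uM, incubated 10 min at RT with coupling enzyme reagent (glyceraldehyde-3-phosphate), then 20 min with substrate and AmpLite Red detection. Fluorescence read at 525/598 nm; tests interference with the coupling assay, not aldolase inhibition.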
# Tau fibril ThT – blocks human tau fibril formation measured by thioflavin T. Potency, µM (top dose mostly 57.4 µM), most hits filed as inhibitors. AID 1460. actives 2.1% (n = 270,000). recombinant tau K18 P301L, heparin-induced fibrillization, ThT fluorescence; further: nearly all actives have a fitted effect of over 55% in size
# Target sequence (P10636 561-689 P618L limits assumed): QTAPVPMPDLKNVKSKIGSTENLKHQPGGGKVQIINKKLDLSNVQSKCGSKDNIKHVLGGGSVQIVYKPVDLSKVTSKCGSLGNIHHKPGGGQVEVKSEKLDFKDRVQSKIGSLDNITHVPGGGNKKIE
#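 Using a mix of unlabeled (15 uM) and Alexa 594-labeled (0.24 uM) tau K18 P301L, heparin-triggered fibrillization over 6 hr at 37 C was scored by ThT fluorescence.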
# KDM4E inh – inhibitors of human JMJD2E histone demethylase; B2RXH2; JMJD2E catalytic domain, FDH-coupled NADH fluorescence (FDH is formaldehyde dehydrogenase); Potency, µM (top dose mostly 57.1 µM), actives largely listed as inhibitors; actives 1.6% (n = 230,000); AID 2147; active means well fitted inhibition curve with a large enough effect, not every such curve was filed as active; inconclusive means small, poorly fitted or top-dose-only effect, or another doubt; inactive means no such curve, though single readings can be large or run the other way; further: nearly all actives have a fitted effect of over 50% in size
# Target sequence (B2RXH2 1-337 limits assumed): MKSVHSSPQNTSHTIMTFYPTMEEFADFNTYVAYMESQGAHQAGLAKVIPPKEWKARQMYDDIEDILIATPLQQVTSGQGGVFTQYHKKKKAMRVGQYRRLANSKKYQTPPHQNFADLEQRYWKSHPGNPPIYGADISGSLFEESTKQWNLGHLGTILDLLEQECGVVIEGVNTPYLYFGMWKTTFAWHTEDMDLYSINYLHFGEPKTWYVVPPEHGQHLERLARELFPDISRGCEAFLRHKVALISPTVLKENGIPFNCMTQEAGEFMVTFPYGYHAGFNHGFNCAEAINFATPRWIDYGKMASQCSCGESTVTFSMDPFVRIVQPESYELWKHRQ
# Tau fluor cs – counter-screen for tau fibril formation inhibitors | tau K18 P301L Alexa594 fluorescence, heparin fibrillization | Potency, µM (titrated, usually from 57.7 µM) | actives 0.93% (n = 280,000); further: nearly all actives have a fitted effect of over 55% in size
#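 Human tau K18 P301L (15 uM unlabeled, 0.24 uM Alexa 594-labeled) in 100 mM sodium acetate pH 7 with 20 uM heparin, 6 hr at 37 C. ThT 30 uM added, 1 hr ambient; Alexa 594 FP and total fluorescence read at 555/632 nm.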
# Tau FP inhib – tau fibrillization inhibition (FP). P10636. K18 P301L tau heparin fibrillization, Alexa594 FP, 6 h. Potency, µM (titrated, usually from 57.7 µM), actives largely listed as inhibitors. actives 0.39% (n = 280,000). AID 1468; further: nearly all actives have a fitted effect of over 55% in size
#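 Read-out: fluorescence polarization of Alexa 594-labeled tau (0.24 uM), 555 nm excitation, 632 nm emission. Mixtures held 15 uM unlabeled K18 P301L, compound and 20 uM heparin, pH 7 acetate buffer, incubated 6 hr at 37 C.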
# Sfp inh – Sfp phosphopantetheinyl transferase inhibition; Q9F4F7; Biochemical Sfp PPTase activity, qHTS; Potency, µM, actives largely listed as inhibitors; actives 3.5% (n = 310,000); AID 1490;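 further: the enzyme is Sfp with the accession as filed and its product quenches rhodamine fluorescence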
#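 After 15 min at room temperature with compound, 15 nM Sfp received 5 uM rhodamine-CoA plus 12.5 uM BHQ-2-ybbR (50 mM Hepes pH 7.6, 10 mM MgCl2). Rate came from the fluorescence difference over 30 min, ex 525/em 598 nm.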
# Hits are given with their value; . = inactive; ? = inconclusive; / = no result shown; ! = not active in a repeat; [ ] = dose if it differs, or a comment. Unless noted, the call rests on the fitted dose curve; in most records, active means well fitted curve in the direction sought with a large enough effect; inconclusive means small, poorly fitted or top-dose-only effect, or another doubt; inactive means no such curve, though single readings can be large; an effect the other way counts as inactive or inconclusive.
SMILES,FBPA coupling cs,Tau fibril ThT,KDM4E inh,Tau fluor cs,Tau FP inhib,Sfp inh
O=C1NC(=S)S/C1=C\c1coc2ccccc2c1=O,.,7.9µM,.,.,.,.
O=C1CCCc2c1cc(C(=O)O)c(=O)n2-c1ccccc1,.,.,.,.,.,.
COc1ccc(C2C(C#N)=C(N)Oc3n[nH]c(C)c32)cc1Cn1nnc2ccccc21 (centres undefined),.,?,.,.,.,.
CC(=O)Nc1ccc(C(=O)/C=C/c2ccco2)cc1,.,?,?,?,?,13µM
COc1cc(/C=C2\SC(=S)N(C(C(=O)O)c3ccccc3)C2=O)cc(OC)c1OC (centres undefined),.,?,.,.,.,50.1µM
CCc1nnc(NC(=O)CSc2nccn2Cc2ccc(F)cc2)s1,/,.,/,.,.,/
COc1ccc(NC(=O)c2nn(C)c3c2CS(=O)(=O)c2ccccc2-3)cc1Cl,/,.,/,.,?,/
CN(CCO)c1cc(Sc2nc3ccccc3s2)c2nonc2c1[N+](=O)[O-],.,28.2µM,.,?,.,25.1µM
Cc1cc(C2N=C(N)Nc3nc4ccccc4n32)c(C)n1-c1ccccc1Cl (centres undefined),.,.,.,.,.,2.8µM
Cc1ccccc1/C=C1\C(=O)Nc2ccc(F)cc21,.,/,/,/,/,.
COc1ccccc1-n1c(SCC(=O)c2ccc(O)cc2O)nc2cc([N+](=O)[O-])ccc21,.,.,.,10µM[quencher],?,.
COc1ccc(-c2nc3cnc(OC)nc3n(C)c2=O)cc1,.,/,/,/,/,.
O=C(O)CN(CCOCCOCCN(CC(=O)O)CC(=O)O)CC(=O)O,/,.,.,.,.,.
Cc1n[nH]c(=O)nc1N/N=C/c1ccco1,.,?,.,.,.,39.8µM
COc1cccc(OCC(=O)NN=C2c3ccccc3-c3ccccc32)c1,.,?,.,.,.,79.4µM
CCCc1nc(SCc2cccnc2)c2c(=O)n(C)c(=O)n(C)c2n1,.,.,.,.,.,.
O=C(NC(Cc1c[nH]c2ccccc12)C(=O)O)c1cccs1 (centres undefined),.,.,.,.,.,.
CNc1oc(Cc2ccccc2)nc1S(=O)(=O)c1ccccc1,.,?,.,.,?,50µM
COc1ccc(Cl)cc1Nc1nc(-c2sc(NC(=O)C(C)(C)C)nc2C)cs1,.,?,.,?,?,.
CC1CCCCN1C(=O)CSc1nc2ccccc2nc1Cc1ccccc1 (centres undefined),/,.,/,.,.,/
NNC(=S)NCc1cccnc1,.,.,.,.,.,63µM
COc1ccc(OC)c(NC(=O)C2CCCCC2C(=O)O)c1 (centres undefined),.,.,.,.,.,.
COC(=O)c1ccc(OCC(O)Cn2cnc3cc(C)c(C)cc32)cc1 (centres undefined),/,?,/,.,.,/
O=C(N/N=C/c1cc(Br)c(Br)o1)c1cccnc1,-55,?,.,.,.,32µM
Cn1c(=O)[nH]c(=O)c2c1nc([N+](=O)[O-])n2Cc1ccccc1,-45,?,?,.,?,.
SMILES,FBPA coupling cs,Tau fibril ThT,KDM4E inh,Tau fluor cs,Tau FP inhib,Sfp inh
Cc1cccc(NC(=O)c2cc3c(=O)n(Cc4ccco4)ccc3nc2C)c1,/,.,/,.,.,/
CCOC(=O)C1OC1C(=O)NC(CC(C)C)C(=O)NCCC(C)C (centres undefined),/,.,/,.,.,.
Cc1sc(NC(=S)NC(=O)c2ccco2)c(C#N)c1C,.,.,.,.,.,39.8µM
CCOc1cc(/C=C2\SC(=Nc3ccc(F)cc3)N(c3ccc(F)cc3)C2=O)ccc1OCC(=O)O,.,.,.,.,.,40µM
CCOC(=O)N1CCN(C(=O)c2ccc(CS(=O)(=O)c3ccccc3OC)o2)CC1,.,.,.,.,.,79.4µM
COc1cc([N+](=O)[O-])cc(/C=N/NC(=O)C(C)Nc2cccc3ccccc23)c1O (centres undefined),.,.,4.5µM,.,.,.
CCOc1cc(/C=N/Nc2nnc(C)n2N)ccc1O,.,/,/,/,/,56.2µM
COC(=O)C/C=C/[C@@H](C)[C@H](OC)c1c(Br)ccc2c1OCO2,.,.,.,.,.,.
COC(=O)[C@H](CC(C)C)NC(=O)c1ccc(NC[C@@H](N)CS)cc1-c1cccc2ccccc12,.,/,/,/,/,?
Cc1cc(=O)[nH]c(N=N/C(=N/Nc2ccc(O)cc2)c2ccccc2)n1,.,.,.,.,.,.
O=C(NCC1CCCO1)c1coc2nc3ccccc3nc12 (centres undefined),.,.,?,.,?,.
CC(C)OC(=O)c1cn(Cc2c(F)cccc2F)c2sc(-c3ccc(NC(=O)C(C)C)cc3)c(CN(C)Cc3ccccc3)c2c1=O,.,/,/,/,/,.
C=CCC1(O)CCOc2ccccc21 (centres undefined),.,.,.,.,.,.
COc1ccc(NC(=S)N(CCCN2CCCC2)Cc2cccn2Cc2ccc(Cl)cc2)cc1Cl,.,?,.,?,.,79.4µM
O=C(O)c1cc(=O)c2cc(Cl)ccc2[nH]1,.,/,/,/,/,.
CN(C)c1ncc2nc(CCc3ccccc3)c(=O)n(Cc3cccs3)c2n1,.,/,/,/,/,?
O=C(O)c1ccc(N2CC3CC(C2)c2cccc(=O)n2C3)c(NC(=S)Nc2ccc(Br)cc2)c1 (centres undefined),.,.,.,?,.,56µM
CCOc1ccc(Nc2nc(N)c(C(=O)c3ccccc3Cl)s2)cc1,/,?,/,15.8µM[quencher],.,/
CC1(C)Cc2c(c(N3CCOCC3)nc3sc(C(=O)Nc4ccc(Cl)cc4)c(N)c23)CO1,.,.,/,.,.,31.6µM
